Data from PubChem BioAssay AID2289 (National Center for Advancing Translational Sciences (NCATS), 2010).
Hit rate of the full screen: of about 340,000 compounds, about 3,300 (0.97%) were called active. About 9% were inconclusive and are not listed. Calls follow the shape of the dose curve; as a rule, active = well fitted inhibition curve with a large enough effect; inconclusive = small, poorly fitted or top-dose-only effect, or effect the other way; inactive = flat fitted curve, though single readings scatter. The list shows a part of the results.

Experiment: qHTS Assay for Modulators of miRNAs and/or Inhibitors of miR-21; also: nearly all actives have a fitted effect of over 55% in size
Settings: HeLa miR-21-FLuc reporter, luciferase luminescence, 48 h; actives lower the signal
Outline: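 Compounds were titrated across several concentrations (up to approximately 40 uM) and incubated 48 hours with HeLa miR-21-FLuc reporter cells (miR-21 target sequence downstream of FLuc, endogenous miR-21). Readout was firefly luciferase luminescence after lytic detection reagent.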
Potency is read from the fitted curve at half-maximal effect.

Potency, active:
Clc1cccc(OCc2nnc(-c3ccccc3Br)o2)c1 16.5 µM
COc1ccc2oc(-c3ccc(C)c(NC(=O)c4ccc5c(c4)OCCO5)c3)nc2c1 8.26 µM
Cc1nn(C)cc1/C=C/C(=O)c1ccc(O)cc1 13.1 µM
COC(=O)c1sc(-c2ccc(C(C)(C)C)cc2)cc1NC(=O)CCC(=O)O 5.21 µM
CC(=O)c1cccc(OCc2cc(C(=O)N(C)CCC3CCOCC3)no2)c1 16.5 µM
COc1ccc(N2C(=O)c3ccccc3NC2c2ccc(OC)c(Cn3nnc4ccccc43)c2)cc1 (centres undefined) 5.21 µM
COc1ccc(OCc2cc(C(=O)N3CCCC(OC)C3)no2)c2ccccc12 (centres undefined) 16.5 µM
COc1ccc(-c2cc(C(=O)c3c(N)n(C)c(=O)n(C)c3=O)c3ccccc3n2)cc1OC 4.65 µM
Cc1c(-c2nnc(SCC(=O)Nc3ccccc3F)o2)nnn1-c1ccc(F)cc1 2.93 µM
CC(C)c1ccc(/C=C/C(=O)N2CCOCC2)cc1 2.93 µM
O=C(NCCN1CCOCC1)c1cc(-c2ccccc2)on1 18.5 µM
CCC(=O)Nc1nnc(/C=C/c2ccccc2)s1 13.1 µM
O=C(NCCCN1CCOCC1)c1cc(-c2ccccc2)on1 18.5 µM
Clc1ccc(OCc2cn3cccnc3n2)c2ncccc12 14.7 µM
Cc1nnc(SCc2ccccc2)c2cc3sccc3n12 14.7 µM
Cc1ccc(N/C=C/C(=O)c2ccc(C)cc2)cc1 2.33 µM
Cc1cccnc1Nc1nc(-c2ccc(O)cc2O)cs1 5.21 µM
CCOc1ccc(NC(=O)c2csc3c2CCCC3)cc1 2.07 µM
Cc1nnsc1C(=O)NNc1ccc(C(C)C)cc1 13.1 µM
Nc1nc(N2CCN(c3ccccn3)CC2)nc2ccccc12 6.56 µM
COc1ccc(-c2cc(=Nc3c(C)n(C)n(-c4ccccc4)c3=O)c3ccccc3o2)cc1 4.14 µM
Cc1cccc(NC(=O)C(=O)NCCCc2ccccc2)c1 16.5 µM
O=C(OCc1ccccn1)c1ccc(COc2ccc3ccccc3c2)o1 6.56 µM
Cc1cc(C)n2cc(CSc3nc4ccccc4s3)nc2n1 4.65 µM
Cc1ccc(-n2nnc(-c3nsc(NC(=O)c4ccccc4)n3)c2C)cc1 5.21 µM
N/C(=N\OC(=O)COc1ccc(Cl)cc1Cl)c1ccncc1 0.585 µM
Fc1ccccc1NC(=S)N/N=C/c1ccccc1Br 4.65 µM
Cc1c(C(=O)OC2CCCC2C)[nH]c2c1C(=O)CCC2 (centres undefined) 6.56 µM
COc1ccccc1-c1ccc(NC2CCCCC2)nn1 7.36 µM
CCN(CC)C(=O)c1cc(-c2ccc(Cl)cc2)on1 4.65 µM
O=C(Nc1ccccc1O)c1ccc(NC(=O)C2CC2)cc1 6.56 µM
O=C(/C=C/c1nc2ccccc2s1)N1CCCCCC1 2.07 µM
Cc1ccc(C(=O)Cn2nnc3ccccc32)cc1C 1.31 µM
NS(=O)(=O)c1ccc(N/N=C/C=C/c2ccccc2[N+](=O)[O-])cc1 3.29 µM
Oc1ccc(-c2cn3ccccc3n2)cc1O 3.29 µM
COc1cccc(C2(O)CC(C(F)(F)F)=NN2C(=O)c2ccccn2)c1 (centres undefined) 13.1 µM
N#Cc1ccccc1OCc1nnc(-c2ccccc2Br)o1 1.31 µM
COCCCNC(=O)c1ccc2nc(Cc3ccc(OC)cc3)oc2c1 9.27 µM
CCc1c(C)c2ccc(O)c(CN3CCN(c4ccccc4)CC3)c2oc1=O 6.56 µM
Cc1c(C(N)=O)sc2nc(-c3ccccc3)cn12 11.7 µM
O=C(CSc1ccccc1)NC1CCCCCC1 14.7 µM
Cc1nc(NC(=O)C2CCCC2)sc1Cc1ccc2c(c1)OCO2 9.27 µM
COc1ccc(N=Cc2nc(-c3ccccc3)oc2OC(=O)c2ccccc2)cc1 1.85 µM
COc1ccc(C(=O)N2CCc3ccccc32)cc1 18.5 µM
CC(=O)c1ccc(NC(=O)c2cc(Cl)sc2Cl)cc1 1.47 µM
CCc1ccc(NC(=O)c2n[nH]c(=O)c3ccccc23)cc1 1.04 µM
COc1cc2ccccc2cc1C(=O)Nc1ccccc1Cl 1.85 µM
O=C(CCCc1ccccc1)Nc1cccc(C(=O)O)c1 0.464 µM
CC(C)(C)c1nnc(NC(=O)c2ccc3c(c2)OCO3)s1 1.47 µM
COc1ccc(C(=O)N/N=C(/C)c2ccc(N3CCCCC3)cc2)cc1 8.26 µM
O=S(=O)(Nc1ccc(-c2nc3cccnc3s2)cc1)c1ccccc1F 13.1 µM
O=C1CN(c2nc(-c3cccs3)nc3sc4c(c23)CCCC4)CCN1 10.4 µM
O=C(/C=C/Nc1ccc(F)c(F)c1)c1ccc(Br)cc1 1.85 µM
N#Cc1ccccc1NC(=O)c1ccc2c(Cl)c3c(nc2c1)CCCC3 2.93 µM
c1ccc2nc(-c3ccc(-n4ccnc4)cc3)ccc2c1 0.826 µM
COc1ccc(/C(C)=N/Nc2ccccc2Cl)c(O)c1 8.26 µM
Cc1ccc2cc(NC(=O)c3cccc(F)c3)ccc2n1 0.464 µM
CC(=O)Nc1cc(C(=O)OCC(=O)c2ccc(C)cc2)ccc1C 10.4 µM
CCOC(=O)c1cnc(-c2ccccc2)nc1N(C)C 7.36 µM
O=c1c(Br)c(N2CCCC2)cnn1-c1ccccc1 1.85 µM
COc1cc(/C=N/Nc2nc3ccccc3s2)ccc1O 2.93 µM
COc1ccc(-c2noc(-c3cccc(OC)c3OC)n2)cc1OC 2.93 µM
O=c1[nH]c2ccccc2nc1/C=C/c1ccccc1 2.33 µM
CC(=O)Nc1ccc2c(c1)ncn2-c1ccccc1 7.36 µM
CC(=O)c1ccc(NC(=O)c2ccc(C)c(Br)c2)cc1 0.826 µM
COCCn1c(C(F)(F)F)ccc(NC(=O)c2ccccc2)c1=O 1.85 µM
O=C(CSc1nnc(-c2ccc(C(F)(F)F)cn2)o1)Nc1cccc(Cl)c1 4.14 µM
COc1ccc(CCNc2ncccc2C#N)cc1OC 6.56 µM
C/C(=N\OCc1cccc(C(=O)O)c1)c1ccc(Cl)cc1 0.0414 µM
Cc1ccsc1C(=O)NNC(=O)C1CC=CCC1C(=O)O (centres undefined) 4.65 µM
Cc1[nH]c2ccccc2c1/C=C/c1nc2ccccc2c(=O)[nH]1 1.31 µM
O=C(O)c1ccc(N/N=C/c2cccc(C(F)(F)F)c2)cc1 1.85 µM
Cc1nn(-c2ccccc2)c(Cl)c1/C=N/NC(=O)c1ccco1 3.29 µM
Nc1cccc(C(=O)OCC(=O)c2ccccc2)c1 7.36 µM
CCOc1ccc(N2Nc3n[nH]c(N)c3N2)cc1 16.5 µM
C=CCN1N=C(/C=C/c2ccc(C)cc2)CCC1=O 10.4 µM
COc1ccccc1/C=C/C=N/NC(=O)c1cccs1 3.69 µM
FC(F)(F)c1ccnc(Oc2ccc(C3=NCCS3)cc2)c1 1.65 µM
CC(C)Sc1ncnc2c1cnn2-c1ccccc1 2.61 µM
O=C(Nc1cccc2ccccc12)N1N=CCC1c1ccccc1 (centres undefined) 6.56 µM
CC/C(=N\NC(=O)c1c[nH]c2ccccc12)c1cccs1 2.93 µM
CCOc1ccc2cc(C#N)c(SCC(=O)N3CCOCC3)nc2c1 1.17 µM
COC(=O)c1sc(-c2cccs2)cc1N 8.26 µM
O=C(O)c1cc(N/N=C/C=C/c2ccccc2[N+](=O)[O-])ccc1Cl 3.29 µM
c1ccc(-c2nnc(-c3ccccc3)o2)cc1 1.31 µM
Cc1nn(-c2nc3ccccc3[nH]2)c(N)c1-c1ccccc1 0.414 µM
O=c1sc2ccccc2n1CCCOc1ccccc1 4.14 µM
Cc1ccccc1-c1nnc(Cc2ccccc2)o1 4.14 µM
COC(=O)c1sc(-c2ccc(C(C)(C)C)cc2)cc1NC(=O)COCC(=O)O 11.7 µM
CCCNC(=O)c1c(Cl)cnn1-c1ccc(C)cc1 4.14 µM
C/C(CC(=O)Nc1cc(C)cc(C)c1)=N\NC(=O)c1ccccn1 4.65 µM
Cc1ccc(NC(=O)c2ccc(=O)[nH]n2)cc1C 6.56 µM
CCc1ccc(NC(=O)c2ccccc2Br)cc1 2.07 µM
N#C/C(=C\c1cccs1)C(=O)Nc1nccs1 7.36 µM
CN(C)c1ccc(-c2ccc3c(=O)c4ccccc4n(C)c3c2)cn1 4.65 µM
O=C(Nc1ccccc1Cl)c1ccc(-c2ccccn2)s1 0.826 µM
COc1ccc(-n2cnc3cc(NCc4ccco4)ccc32)cc1 14.7 µM
Cc1cc(C)c(C#N)c(SCC(=O)Nc2nonc2N)n1 14.7 µM
O=C(NC(=S)Nc1ccc(Cl)cc1)c1ccccc1 4.65 µM
O=C(/C=C/c1ccccc1)NCCC1=CCCCC1 5.85 µM
CC(Cc1cccs1)NC(=O)c1cccc(Cl)c1 (centres undefined) 6.56 µM
Cc1ccc(CNC(=O)Nc2ccccc2)c(C)c1 1.65 µM
O=c1c2cc(-c3ccccc3)sc2nc2n1N=C(c1cccs1)CS2 0.414 µM
C1=Nc2ccccc2CN1c1ccccc1 5.85 µM
COc1nccnc1NS(=O)(=O)c1ccc(NCc2cc(Br)ccc2O)cc1 18.5 µM
Cc1ccc(NC(=O)COc2ccc(Br)cc2C)cc1 9.27 µM
COC(=O)c1ccc(COc2ccc(C(C)(C)C)cc2)o1 10.4 µM
CCOc1cccc2c1OC1(CCCCC1)N1N=C(c3cccnc3)CC21 (centres undefined) 16.5 µM
CN(c1ccccc1)S(=O)(=O)c1nnc(NC(=O)c2cccs2)s1 0.117 µM
